# Shn3 3UTR inh: Schnurri-3 reporter inhibition in Clone20 osteoblasts; Clone20 osteoblast Shn3 3'UTR firefly luciferase, 24 h; inhibition, % at 12.5 µM; actives 0.52% (n = 360,000);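 active = mean inhibition of at least 75% with every replicate also reaching 75%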;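 note: 0% = median of neutral control wells and 100% = pilot-screen positive control compound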
# Peg3 prom inh-1: inhibitors of Peg3 promoter; HeLa PEG-Prom luciferase reporter, luminescence, overnight; inhibition, % at 20 µM; actives 1.7% (n = 360,000); AID 588405;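 active = inhibition of at least 50% at 20 µM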
# HIF-2a block: HIF-2a inhibition; actives 0.72% (n = 360,000); 786-0 RCC cells HIF-2a reporter, luciferase luminescence, overnight; inhibition, % at 18.8 µM;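 active = inhibition of the luminescence signal of 40% or more relative to plate controls, in a single-dose primary screen at 18.75 µM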
# KKLEB cytotox: reduces viability of KKLEB cystic fibrosis airway cells; actives 0.36% (n = 360,000); KKLEB CF airway cells viability, ATPlite luminescence, overnight; active compounds read low; cells stimulated with P. aeruginosa culture filtrate; activity change (cytotoxicity), % at 5 µM; AID 602141;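 active = corrected activity change at or below -50% at 5 µM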
# EBV LMP1 NFkB: Epstein-Barr LMP1 NF-kappaB reporter inhibition | AID 504558 | LMP1-induced NF-kappaB luciferase reporter cells, luminescence | actives 0.69% (n = 350,000) | inhibition, % at 12.5 µM; in the data active = inhibition above about 41%;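 note: 0% = neutral control wells and 100% = reference inhibitor control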
# CF NFkB block: blocks PAF-induced NF-kB reporter in cystic fibrosis cells. AID 588850. actives 0.86% (n = 360,000). inhibition, % at 5 µM. KKLEB NF-kB-GFP reporter, GFP fluorescence overnight;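 active = at least 50% inhibition at 5 µM, scaled per plate between neutral and stimulator controls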;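 note: PAF is a Pseudomonas aeruginosa culture filtrate used as stimulus; plate controls were PAF-stimulated DMSO wells for no effect and unstimulated DMSO wells for full effect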
# Peg3 prom inh-2: confirmation of Peg3 promoter inhibitors; actives 84% (n = 1,300); inhibition, % at 20 µM; shares compounds with Peg3 prom inh-1; AID 602417; HeLa PEG-Prom luciferase reporter, luminescence, overnight;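 active = at 20 µM dose, 40% or more inhibition averaged across four replicates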
# * = called active by the depositor; nt = no result shown. Only some compounds are listed: those with a hit (about 2.9% of all), similar ones and a draw of the others.
SMILES,Shn3 3UTR inh,Peg3 prom inh-1,HIF-2a block,KKLEB cytotox,EBV LMP1 NFkB,CF NFkB block,Peg3 prom inh-2
O=C1[C@H]2[C@@H](c3ccccc3)N[C@]3(CCCN(Cc4ccc(F)cc4)C3=O)[C@H]2C(=O)N1Cc1ccccc1,-13,0,11,9,12,-4,nt
COCCN(C(=O)COC(=O)c1ccccc1Cc1ccccc1)c1c(N)n(Cc2ccccc2)c(=O)[nH]c1=O,-3,8,19,-18,0,-7,nt
CCOC(=O)c1cc2c(=O)n3ccccc3nc2n(C(C)C)c1=NC(=O)c1c(-c2c(F)cccc2Cl)noc1C,21,64*,20,-3,-41,-20,43*
Cc1cc(-n2c(SCC(=O)Nc3ccc(Br)cc3)nc3n[nH]c(C)c3c2=N)ccc1Cl,54,85*,2,-20,-9,32,40
CC(=O)c1cc(Cl)ccc1OC(=O)c1ccco1,0,2,17,8,3,3,nt
Cc1ccccc1OCC(=O)Nc1cccc(C(=O)O)c1,56,84*,92*,-2,77*,11,85*
CN(C)C(=O)c1cccc(-c2cnc3c(NC=O)cc(-c4cccc(C(F)(F)F)c4)cn23)c1,41,57*,8,-15,nt,-1,61*
CSc1cccc(NC(=O)C2CCCN(c3ncnc4c3nc3n4CCCCC3)C2)c1 (stereo unspecified),17,34,5,-16,10,5,nt
COc1ccc(CCN2C(=O)C=CC2=O)cc1OC,63,96*,55*,-4,-1,6,98*
N=c1n(CCN2CCCCC2)c2ccccc2n1CC(O)c1ccc(Cl)c(Cl)c1 (stereo unspecified),7,117*,-6,-14,-10,22,100*
CCN(CC)CCn1c2ccccc2c2cnc(N)c(C#N)c21,-1,91*,36,-4,-104,27,94*
COc1ccccc1CNS(=O)(=O)c1c(C(=O)N2CCCC2)c(C)n(C)c1C,-43,-10,7,-3,2,-6,nt
c1ccc(-c2cnnc(-c3ccccn3)n2)cc1,-50,-243,-198,-2,-6,-34,nt
Oc1ccc(NC(=S)N=Nc2c(O)[nH]c3ccc(Br)cc23)cc1,-3,40,4,-16,37,44,nt
Cc1cc(-n2c(SCC(=O)Nc3ccc(F)c(F)c3)nc3n[nH]c(C)c3c2=N)ccc1Cl,52,84*,7,-7,5,7,59*
CC(C)OC(=O)NCN1C(=O)C2C3C=CC(C3)C2C1=O (stereo unspecified),-10,9,21,-15,-9,5,nt
COc1ccc(C(NC(C)=O)c2cc(Cl)c3cccnc3c2O)cc1 (stereo unspecified),90*,64*,10,-1,42*,-4,64*
Cc1cc(C)c(C(N)=O)c(SCC(=O)c2cc(C)c(C)cc2C)n1,-31,-14,-21,2,5,2,nt
CCCCN(C)CCNC(=O)c1cc(-c2cccnc2)nc2ccc(S(=O)(=O)N3CCC(C)CC3)cc12,-14,96*,25,-5,-18,14,74*
Cc1cc(C(=O)COc2cccnc2[N+](=O)[O-])c(C)n1Cc1ccco1,23,-53,13,6,21,4,nt
C(=Cc1c[nH]c2ccccc12)c1ccc2ccccc2n1,30,72*,18,-24,13,-60,-4
CN1Cc2c(N3CCOCC3)nc3sc(C#N)c(N)c3c2CC1(C)C,-3,16,19,-6,-7,10,nt
CCN1CCc2c(sc(NC(=O)c3ccc(S(=O)(=O)N4CCCCCC4)cc3)c2C(=O)NC)C1,11,71*,16,6,-2,5,62*
CCc1cc(=O)oc2cc(C)cc(OC(C)C(=O)NCCCN3CCCC3=O)c12 (stereo unspecified),3,9,-1,-10,3,2,nt
CCOC(=O)C1=CCN(S(=O)(=O)c2ccccc2Br)C1c1ccc(Cl)c(Cl)c1 (stereo unspecified),-9,41,23,-20,nt,29,nt
SMILES,Shn3 3UTR inh,Peg3 prom inh-1,HIF-2a block,KKLEB cytotox,EBV LMP1 NFkB,CF NFkB block,Peg3 prom inh-2
c1ccc(C[C@H]2CNCCN2CCCCC2CCCCC2)cc1,-114,105*,8,6,4,-2,98*
CCCCCCCn1c(=N)n(CC(O)c2ccco2)c2ccccc21 (stereo unspecified),45,80*,0,-2,-5,5,91*
C(=N\Nc1nc(-c2cccnc2)nc2ccccc12)/c1ccccc1,4,-87,-155,0,nt,-22,nt
CCCCCNC(=O)C1CC(=O)OC12CCCCC2 (stereo unspecified),-10,8,21,6,1,-17,nt
CC[n+]1c(/C=C/c2c[nH]c3ccccc23)ccc2cc(C)ccc21,nt,nt,nt,nt,5,nt,nt
O=C(Nc1ccccc1)Nc1nc(-c2ccccc2)cs1,-32,-67,-88,9,14,-11,nt
O=C1N=C(N2CCOCC2)S/C1=C\c1ccc(-c2ccccc2Cl)o1,-4,55*,-8,4,8,-6,18
CCOc1cccc(/C=N/NC(=S)Nc2cc(S(=O)(=O)N3CCOCC3)ccc2N2CCOCC2)c1O,82,53*,19,-6,9,15,57*
c1ccc(C2CC(c3ccccc3)n3c(nc4ccccc43)N2)cc1 (stereo unspecified),-8,76*,-8,-8,-20,-8,6
CCN(c1ccccc1)S(=O)(=O)c1ccc(C(=O)N(CCCN(C)C)c2nc3cc4c(cc3s2)OCO4)cc1,6,52*,-3,-4,-6,24,81*
Cc1ccccc1CSCC1Nc2ccc(C(=O)NCCc3ccccc3)cc2NC1=O (stereo unspecified),-40,5,-3,9,-4,-2,nt
COc1ccc(CC(=O)N(Cc2ccccc2)c2ccccc2)cc1S(=O)(=O)N1CCOCC1,-4,56*,9,-9,0,-9,47*
Cc1ccc2sc(N(CCCN(C)C)C(=O)c3ccc(S(=O)(=O)N(C)Cc4ccccc4)cc3)nc2c1C,-66,66*,1,-33,-10,29,96*
O=C(c1ccc2c(c1)OCCCO2)N1CCCCC1,-17,-76,-83,-3,0,11,nt
CC(C)(C)c1ccc(C(=O)NCCN2CCOCC2)cc1,-6,-15,-23,-3,-12,5,nt
COc1ccc(CCNc2ncnc3[nH]ncc23)cc1OC,67,21,1,-5,2,19,nt
COc1ccccc1C1c2ccc3ccccc3c2Oc2ncn(CCCO)c(=N)c21 (stereo unspecified),18,102*,1,-6,2,16,97*

# Compound activity deposited in PubChem by several laboratories.
